This is an account of results in PubChem BioAssay AID624125 (The Scripps Research Institute Molecular Screening Center, 2012).

About 2,600 (0.72%) of roughly 360,000 compounds were called active. This is one part of a sample in which actives are shown more often than they occur. Values without a mark were called inactive.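 Rule for the calls: active = inhibition above its plate's cutoff, the mean inhibition of sample wells plus 3 SD (cut at about 27% in these data); inactive = the rest.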

The assay deals with Muscarinic acetylcholine receptor M4 (Homo sapiens) (UniProt P08173). Put plainly: CHRM4 blockers of acetylcholine calcium response – CHO cells, Fluo-8 calcium fluorescence, primary screen (AID 624125).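 Note: 0% = acetylcholine EC80 with DMSO and 100% = DMSO without agonist.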 To be noted: CHO-hM4 cells, ACh EC80, Fluo-8 calcium fluorescence; at 3 µM; active compounds read high.
Chain of Muscarinic acetylcholine receptor M4 (Homo sapiens) (P08173 whole entry, looked up): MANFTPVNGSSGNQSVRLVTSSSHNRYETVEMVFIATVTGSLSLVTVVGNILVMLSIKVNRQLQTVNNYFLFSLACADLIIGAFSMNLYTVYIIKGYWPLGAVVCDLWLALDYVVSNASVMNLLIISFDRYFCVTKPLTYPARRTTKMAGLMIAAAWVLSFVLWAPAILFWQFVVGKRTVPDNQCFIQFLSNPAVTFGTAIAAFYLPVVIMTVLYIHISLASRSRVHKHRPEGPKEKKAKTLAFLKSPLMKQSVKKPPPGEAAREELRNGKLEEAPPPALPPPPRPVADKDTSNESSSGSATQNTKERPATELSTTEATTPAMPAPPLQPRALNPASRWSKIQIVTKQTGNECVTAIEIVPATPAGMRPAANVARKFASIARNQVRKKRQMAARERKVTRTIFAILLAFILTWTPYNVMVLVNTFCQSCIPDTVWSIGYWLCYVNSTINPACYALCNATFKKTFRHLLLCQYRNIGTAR
Take `COc1ccc(NC(=O)C[C@H]2C(=O)N(CCc3ccccc3)C[C@@H]2C)cc1`: the inhibition (in general, the change of the read-out against control, counted positive when it falls) is -7.17%.
As for `COc1cc(/C=C2/SC(=S)N(Cc3ccccc3)C2=O)cc(OC)c1O`, the inhibition was 34.3% (active).
For `Cc1cc(S(=O)(=O)N2CCOCC2)ccc1OCC(=O)Nc1cccc(C(F)(F)F)c1`, the inhibition is 14.2%.
Consider `C[C@H]1CN([C@@H](C)CO)C(=O)CCCn2nncc2CO[C@@H]1CN(C)S(=O)(=O)c1cccc(C#N)c1`, for which the inhibition is -12.9%.
The value for `CCCCNC(=O)N1CCN(S(C)(=O)=O)CC1` was 10.9%.
Regarding `CCOC(=O)N(Cc1ccccc1)C1CC1`, the inhibition was 2.24%.
For `O=C(CNS(=O)(=O)c1ccc2c(c1)OCCCO2)N1CCN(c2ccc(F)cc2)CC1`, the inhibition is -7.25%.
The value for `CC(C)CCNC(=O)c1[nH]c(C(F)(F)F)nc1-c1ccccc1` was 2.39%; that for `CN(C(=O)CN1C(=O)/C(=C/c2ccc(Cl)cc2)SC1=S)C1CCS(=O)(=O)C1` (centres undefined) was -3.95%; that for `O=C(O)C(c1ccccc1)C1(O)CCCCC1` (centres undefined) was -13.2%.
For the molecule `O=C(/C=C/c1ccc(Cl)cc1)Nc1ccc(S(=O)(=O)Nc2ncccn2)cc1`, the inhibition is 0.88%.
With `O=C(NCCCc1ccccc1)c1cc(COc2c(F)cccc2F)on1`, the inhibition was -4.04%.
For the molecule `Cc1ccc(NS(=O)(=O)c2cc3c(cc2C)NC(=O)CO3)cc1`, the inhibition was 2.56%.
As for `Cc1ccc2cc(C#N)c(NCCNC(=S)NCCCN3CCOCC3)nc2c1`, the figure is -4.3%; as for `O=C(CC(NC(=O)c1ccccc1)c1ccccc1)Nc1ccc(F)c(F)c1` (centres undefined), -4.69%; as for `CSCCC1NC(=O)N(CC(=O)Nc2cccc(S(=O)(=O)N3CCCCCC3)c2)C1=O` (centres undefined), -15.2%.
As for `Nc1c(C(=O)c2cccs2)sc2nsc(SCCN3CCCCC3)c12`, the figure is 42% (active).
On to `CC(C)c1ccc(OCC(O)Cn2cnc3ccccc32)cc1` (centres undefined), for which the inhibition is 32% (active).
With `CC1CCc2sc(C(=O)N/N=C/C3CCCCC3)cc2C1` (centres undefined), the inhibition was -5.14%.
On to `O=C1CCc2cc(S(=O)(=O)Nc3ccc(C(F)(F)F)cc3)cc3c2N1CC3`, for which the inhibition is -14.8%.
With `O=S1(=O)CCN(Cc2ccccc2)CC1`, the inhibition was -1.75%.
As for `COc1ccc(CN2CC(C(=O)NCCc3ccc(Cl)cc3)CC2=O)cc1` (centres undefined), the figure is -3.66%; as for `Cc1nn(-c2ccccc2)c2c1c(C)c(CCC(=O)NCC1CCCO1)c(=O)n2C` (centres undefined), -9.84%.
For `Cc1sc2c(c1C)c(=O)n(-c1ccccc1)c(=O)n2CC(=O)NCC1CCCO1` (centres undefined), the inhibition was 27.2% (active).
Regarding `CN(CCC#N)c1ncnc2scc(-c3ccccc3)c12`, the inhibition is -1.83%.
The value for `CCN1/C(=C\c2ccc3ccccc3[n+]2CC)Sc2cc(C)ccc21` was 34% (active); that for `COC(=O)c1ccc(CNC(=O)c2ccc(S(=O)(=O)N3CCCCCC3)cc2)cc1` was 5.81%; that for `CCN(CC)c1ccc(NC(=O)c2ccc(Cl)nc2)cc1` was 1.79%.
In the case of `O=C(Cc1csc(Nc2nc(=S)[nH]c3ccccc23)n1)NCCCN1CCN(c2cccc(Cl)c2)CC1`, the inhibition was 32.6% (active).
As for `O=C(NNC(=O)C1C2CCC(C2)C1C(=O)O)c1ccc(Cl)cc1` (centres undefined), the inhibition was 2.59%.
The value for `CN(C)C1=NC[C@H](Cc2ccccc2)N1CCc1ccc(F)cc1` was -0.99%.
Turning to `COc1ccc(NC(=O)N(C)C[C@H]2Oc3ccc(NC(=O)C4CC4)cc3C(=O)N([C@H](C)CO)C[C@@H]2C)cc1`, the inhibition is -10%.
Turning to `O=C(NC(Cc1ccc(O)cc1)C(=O)O)/C(=C/c1ccccc1)NC(=O)c1ccccc1` (centres undefined), the inhibition is 0.71%.
Regarding `CS(=O)(=O)N(Cc1ccc(Cl)cc1)c1ccc(C(=O)NCCSCc2ccco2)cc1`, the inhibition is 13.9%.
Regarding `COc1ccc(C(=O)O)cc1S(=O)(=O)NCc1cccnc1`, the inhibition is -5.56%.
Regarding `Fc1ccccc1COc1ccccc1CNCc1ccncc1`, the inhibition is -4.74%.
In the case of `COc1ccc(C(=O)Oc2ccc(-c3nnco3)cc2)cc1S(=O)(=O)N1CCOCC1`, the inhibition was -11.2%.
For `CN(C)CCCNC(=O)c1cc(C(=O)Cc2ccc(Cl)cc2)c[nH]1`, the inhibition was -5.01%.
As for `CN(C)Cc1ccc(F)cc1Sc1cc(Cl)ccc1Cl`, the inhibition is 43.8% (active).
Consider `COc1ccc(CCN2C(=O)N(c3ccc(OC)cc3)C(=O)C2CC(=O)Nc2ccc(OC)cc2)cc1` (centres undefined), for which the inhibition is -16.8%.
Consider `O=C(C[C@H]1C/C=C\C[C@@H](NC(=O)OCC2c3ccccc3-c3ccccc32)C(=O)O[C@@H](c2ccccc2)CNC1=O)N[C@H](CO)Cc1ccccc1`, for which the inhibition is -3.13%.
In the case of `Cc1cccc(CS(=O)(=O)c2ncc(Cl)c(C(=O)Nc3ccc(F)cc3)n2)c1`, the inhibition was 33.5% (active).
With `COc1ccc(N2CC(C(=O)NCCN3C(=O)S/C(=C\c4cccnc4)C3=O)CC2=O)c(OC)c1` (centres undefined), the inhibition is -13.5%.
In the case of `Cc1nc2ccc(C(=O)N(C)CC3CCCN(CCc4ccc(Cl)cc4)C3)cc2[nH]1` (centres undefined), the inhibition was 19.4%.
In the case of `c1ccc(C(=NNc2nc3ccccc3s2)c2ccccn2)cc1`, the inhibition is 56.1% (active).
Take `CCCCNc1c(-c2cccc(Sc3ccc(OC)cc3)c2)nc2ccccn12`: the inhibition is 48.5% (active).
As for `COc1ccccc1CSc1ncc(-c2ccc([N+](=O)[O-])cc2)[nH]1`, the inhibition is -1.68%.
Take `O=C(CC1Oc2ccccc2NC1=O)NCCCN1CCN(Cc2ccccc2)CC1` (centres undefined): the inhibition was -1.94%.
In the case of `O=C(CSCc1ccc([N+](=O)[O-])cc1)Nc1cccc(C(=O)Nc2ccccc2C(=O)O)c1`, the inhibition was 7.83%.
For the molecule `O=C(c1ccccc1)C(O)(CN1CCCCC1)c1ccccc1` (centres undefined), the inhibition was 5.71%.
As for `CC12CCCCC1=CC(=O)CC2` (centres undefined), the figure is 2.52%.
Regarding `COC(CCN(C)C)(c1ccccc1)c1ccccc1`, the inhibition is 3.06%.
As for `Cc1cccc2c1N(CCOc1ccccc1)C(=O)C2=O`, the figure is -0.73%; as for `Clc1cc(NC2CCCCC2)ncn1`, 98.6% (active).
In the case of `O=C(COC(=O)c1ccc(S(=O)(=O)Nc2ccccc2)cc1)NCC1CCCO1` (centres undefined), the inhibition was 0.71%.
As to `COc1cccc(-c2noc(C3CCCN(C(=O)c4ccc(F)cc4)C3)n2)c1` (centres undefined), the inhibition is -18%.
In the case of `O=C1CCCc2nn(-c3ccccc3)nc21`, the inhibition was 2.29%.
Regarding `COc1ccc([C@H]2C[C@@H](n3cc(COC(=O)c4ccccc4)nn3)[C@H](O)CN2C(=O)c2cccs2)cc1`, the inhibition was -7.8%.
As for `CCc1ccc(/C=N/NC(=O)c2nnn(-c3nonc3N)c2CN2CCc3ccccc32)cc1`, the inhibition was 6.06%.
